Measurements reported in PubChem BioAssay.
Where “and” joins values, the source holds several entries; their conditions need not be identical. Identical values can stand only once. Calls of active or inactive are those of the source.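 How the source made its calls, unless noted: active means inhibition at or above 50% relative to wild type and mutant plate controls; inactive means inhibition below 50%.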

Columns and labels:
[1] = inhibitors of TNFa-induced NFkB p65 translocation, primary screen, imaging, HUVEC, MLSMR starter and 10KST1 sets (AID 438;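 active means inhibition above 20% together with a positive visual image hit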;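 further: compound added about 3h40 before a 20 min TNFalpha stimulation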;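 on inhibition: signal is the nuclear over cytoplasmic p65 intensity ratio per well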); settings: HUVEC TNFa-induced p65 nuclear translocation; cell count: measured here: nuclei count (cytotoxicity indicator), at 2.08 µM; inhibition: at 2 µM, stronger effect = higher value, 0% TNFa-plus-vehicle, 100% no-TNFa wells
[2] = reduction of polyQ htt aggregates in cells – imaging, exon1htt(103Q)mCFP cells, high-content imaging, primary screen (AID 483;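 active means visual image review flags a hit and inhibition of aggregation exceeds 20%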;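 further: compound exposure lasted 3 days before fixation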;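 on nuclei count: percent of the per-plate median nuclei count of sample wells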); settings: exon1htt(103Q)mCFP cell line, aggregate imaging, at 2 µM; inhibition of aggregation: stronger effect = higher value; nuclei count: measured here: cell count, toxicity
[3] = endothelial E-selectin expression blockers – imaging, HUVEC, immunofluorescence, MLSMR starter and 10KST1 sets, primary screen (AID 487;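 active means visually confirmed hit in the image check and inhibition above 20%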;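 on inhibition: signal is fraction of cell area covered by stained E-selectin grains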;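 on nuclei count: 100% = median nuclei count of all wells on the same plate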); settings: HUVEC TNFalpha-induced E-selectin immunofluorescence imaging, at 2 µM; inhibition: stronger effect = higher value; nuclei count: measured here: cell number, toxicity
[4] = Primary imaging screen for DUSP6 inhibitors that restore phospho-Erk in transfected HeLa cells, chemical complementation (AID 609;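 active means compounds giving at least 50% inhibition in the cell-based MKP-3 phosphatase rescue imaging test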;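 on inhibition: phospho-Erk level distribution per well compared with pooled transfected vehicle control wells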); settings: HeLa MKP-3 transfected, phospho-Erk imaging KS statistic, at 10 µM, cells stimulated with TPA for 15 min
[5] = target: Dual specificity protein phosphatase 6 (Homo sapiens) (UniProt Q16828); assay: as above; settings: HeLa MKP-3 transfected, phospho-Erk imaging KS statistic; at 10 µM; stronger effect = higher value; cells stimulated with TPA for 15 min
Dual specificity protein phosphatase 6 (Homo sapiens), sequence (Q16828 whole entry, looked up): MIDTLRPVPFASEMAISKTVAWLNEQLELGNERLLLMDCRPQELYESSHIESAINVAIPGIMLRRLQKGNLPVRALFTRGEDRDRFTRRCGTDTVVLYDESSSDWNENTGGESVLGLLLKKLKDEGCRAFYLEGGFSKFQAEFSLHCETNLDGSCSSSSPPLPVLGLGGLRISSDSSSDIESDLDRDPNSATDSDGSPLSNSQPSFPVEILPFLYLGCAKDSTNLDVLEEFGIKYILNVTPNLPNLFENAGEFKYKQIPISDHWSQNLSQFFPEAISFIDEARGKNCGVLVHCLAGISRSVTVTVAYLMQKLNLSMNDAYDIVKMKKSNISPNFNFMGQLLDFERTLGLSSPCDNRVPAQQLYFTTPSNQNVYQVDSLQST

[6] = target: Voltage-gated potassium channel subunit beta-2 (Rattus norvegicus) (UniProt P62483); assay: inhibitors of rat Kvbeta2 reductase activity – biochemical, NADPH fluorescence, primary screen (AID 622;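 active means fluorescence slope higher than the sample average by over 3 SD, cut at about -0.22 in these data, passing the limit was not always enough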;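 further: slope of raw intensity against log time taken from 70 to 1610 s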); settings: recombinant KvBeta, 4-cyanobenzaldehyde reduction, at 10 µM, stronger effect = higher value
Voltage-gated potassium channel subunit beta-2 (Rattus norvegicus), sequence (P62483 whole entry, looked up): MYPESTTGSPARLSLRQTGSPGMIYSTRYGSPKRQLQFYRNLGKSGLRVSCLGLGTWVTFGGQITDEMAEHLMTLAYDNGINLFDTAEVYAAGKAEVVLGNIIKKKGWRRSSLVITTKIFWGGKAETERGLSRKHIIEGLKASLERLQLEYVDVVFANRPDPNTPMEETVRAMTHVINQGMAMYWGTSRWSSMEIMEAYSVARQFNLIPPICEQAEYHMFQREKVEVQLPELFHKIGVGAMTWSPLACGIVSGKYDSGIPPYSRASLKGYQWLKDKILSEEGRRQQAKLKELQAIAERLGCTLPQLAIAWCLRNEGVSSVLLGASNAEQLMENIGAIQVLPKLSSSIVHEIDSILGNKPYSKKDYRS

[7] = target: Voltage-gated potassium channel subunit beta-2 (Rattus norvegicus) (UniProt P62483); assay: enhancers of rat Kvbeta2 NADPH turnover – biochemical, NADPH fluorescence, primary screen (AID 623;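 active means NADPH fluorescence slope more negative than the mean of all samples by about 3 SD, 99.7% confidence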;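 further: fluorescence intensity change per second fitted from 20 to 320 s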); settings: Recombinant KvBeta, NADPH fluorescence decrease slope, 10 min; at 10 µM; stronger effect = lower value
[8] = target: Alpha-2C adrenergic receptor (Homo sapiens) (UniProt P18825); assay: compounds altering alpha2C-coupled GIRK flux – cell-based, HEK293 alpha2C/GIRK1/2, thallium flux, primary screen (AID 624;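 active means fluorescence slope after compound addition differing from the mean of all screened samples at 99.7% confidence, in either direction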;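 further: slope of fluorescence ratio to pre-addition baseline per second over 15 to 24 s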); settings: thallium flux BTC fluorescence, at 10 µM, actives lie on both sides
Alpha-2C adrenergic receptor (Homo sapiens), sequence (P18825 whole entry, looked up): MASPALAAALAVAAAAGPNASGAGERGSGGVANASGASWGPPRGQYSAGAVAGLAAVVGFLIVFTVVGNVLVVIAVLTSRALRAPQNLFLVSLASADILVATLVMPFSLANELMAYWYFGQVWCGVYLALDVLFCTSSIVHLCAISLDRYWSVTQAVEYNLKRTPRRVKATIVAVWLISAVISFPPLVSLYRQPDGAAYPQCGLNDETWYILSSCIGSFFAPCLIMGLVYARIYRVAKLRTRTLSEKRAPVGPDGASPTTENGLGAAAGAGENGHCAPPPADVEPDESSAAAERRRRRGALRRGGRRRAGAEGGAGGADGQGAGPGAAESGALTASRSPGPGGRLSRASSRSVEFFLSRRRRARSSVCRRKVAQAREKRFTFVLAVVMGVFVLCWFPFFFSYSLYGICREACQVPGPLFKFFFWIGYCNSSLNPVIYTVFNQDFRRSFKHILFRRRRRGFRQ

[9] = inhibitors of larval lipid processing in zebrafish, primary screen, whole organism, PED6 fluorescence, gall bladder and intestine (AID 686;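 active means a full or partial loss of lipid-probe fluorescence in the fish gall bladder, intestine or both, judged by eye; inactive means no fluorescence loss, or compound toxic to the fish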;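 further: larvae 5 to 7 days old with five fish per well; signal comes from phospholipase A2 cleavage of quenched PED6 carried via bile; overnight exposure to compound and PED6 before scoring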); settings: Zebrafish larvae PED6 lipid processing, fluorescence scoring; screened at 20 µM (by protocol)
[10] = loss of swimming-algae plug formation – whole organism, Chlamydomonas reinhardtii, WT vs cilia-less mutant, absorbance, 96-well, primary screen (AID 463189); settings: Chlamydomonas reinhardtii gravitaxis, OD600 absorbance, 2 days; at 10 µM; stronger effect = higher value;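 further: 0% = wild type cc124 cells in DMSO and 100% = ciliumless bld1 mutant cells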
[11] = blockers of RIG-like receptor reporter activation – cell-based, Sendai virus stimulus, luciferase, 10K MLSCN set, TLR/RLR signaling modifier project, primary screen (AID 602276;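 active means inhibition at or above 50% at 10 µM; inactive means inhibition below 50%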;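 further: firefly luciferase from ISG56 promoter only with Renilla not read in this screen; 0% = Sendai virus plus DMSO and 100% = medium plus DMSO without virus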); settings: HEK293 RL24 IRF3 luciferase reporter, at 10 µM, stronger effect = higher value
[12] = TLR3 IRF3 reporter activation blockers – cell-based, poly I:C stimulus, luciferase, 10K MLSCN set, primary screen (AID 602277;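 active means inhibition of the reporter signal at or above 50%; inactive means inhibition below 50%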); settings: HEK293-TLR3 RL24 IRF3 luciferase reporter, at 10 µM, stronger effect = higher value
[13] = measured here: cell density z-score
[14] = measured here: nuclear c-Myc green intensity z-score
[15] = measured here: nuclear pErk red intensity z-score, stronger effect = higher value

SMILES | cell count [1] | inhibition [1] | inhibition of aggregation [2] | nuclei count [2] [%] | inhibition [3] | nuclei count [3] [%] | z-score [4, 13] | z-score [4, 14] | z-score [4, 15] | inhibition [5] | fluorescence slope [6] | NADPH fluorescence slope [7] | slope [8] | outcome [9] | inhibition [10] | inhibition [11] | inhibition [12]
C[C@]12CC[C@@H]3c4ccc(O[C@@H]5O[C@H](C(=O)O)[C@@H](O)[C@H](O)[C@H]5O)cc4CC[C@H]3[C@@H]1C[C@@H](O)[C@@H]2O | 606 | -2.6% (inactive) | -0.5% (inactive) | 90.1 | -146% (inactive) | 127 | 0.0825 | -0.52 | -0.309 | 1.48% (inactive) | -0.487 (inactive) | -4.1e-05 (inactive) | 0.00431 (inactive) | inactive | -2.21% (inactive) | 15% (inactive) | 32.3% (inactive)
CC(=O)OCC[N+](C)(C)C | 554 | -8.9% (inactive) | 10.6% (inactive) | 93.8 | -102% (inactive) | 102 | -0.918 | -0.674 | -0.99 | -0.493% (inactive) | -0.431 (inactive) | 1.1e-05 (inactive) | 0.0173 (active) | inactive | -4.51% (inactive) | 11.3% (inactive) | 31.5% (inactive)
c1ccc2c(CC3=NCCN3)cccc2c1 | 547 | -0.9% (inactive) | -4.4% (inactive) | 90.2 | -43.3% (inactive) | 118 | -0.259 | -0.0766 | 1 | 9.37% (inactive) | -0.503 (inactive) | -6.8e-05 (inactive) | 0.00554 (inactive) | inactive | -6.08% (inactive) | 12.4% (inactive) | 36.7% (inactive)
O=C(NO)c1ccccc1O | 594 | 1.9% (inactive) | -2.3% (inactive) | 103 | -35.8% (inactive) | 102 | -0.325 | -0.0884 | -1.2 | 5.79% (inactive) | -0.458 (inactive) | -2.4e-05 (inactive) | 0.00615 (inactive) | inactive | -11.3% (inactive) | 5.89% (inactive) | 19.5% (inactive)
CCn1cc(C(=O)O)c(=O)c2cc(F)c(N3CCNCC3)cc21 | 576 | -6.9% (inactive) | 13% (inactive) | 87.7 | -31% (inactive) | 108 | 0.515 | -1.04 | 1.05 | -6.41% (inactive) | -0.472 (inactive) | 1.5e-05 (inactive) | 0.00555 (inactive) | inactive | -5.87% (inactive) | -0.442% (inactive) | 10.8% (inactive)
CC1(C)CC(=O)C2=C(C1)N(CC1CCCO1)C(=O)C2(O)C(F)(F)F (stereo not drawn) | 503 | 6.9% (inactive) | -2.8% (inactive) | 108 | -123% (inactive) | 123 | -0.368 | 0.41 | -0.669 | 1.75% (inactive) | -0.492 (inactive) | -1.2e-05 (inactive) | 0.00532 (inactive) | inactive | 29.7% (inactive) | -0.648% (inactive) | 98% (active)
Cc1cccc(N(C)C(=S)Oc2ccc3ccccc3c2)c1 | 604 | -0.1% (inactive) | 1.5% (inactive) | 115 | -124% (inactive) | 117 | -0.0512 | 0.405 | -0.61 | 5.42% (inactive) | -0.463 (inactive) | -2.6e-05 (inactive) | 0.00625 (inactive) | active; weak signal in gallbladder and intestine | 97.3% (active) | -6.47% (inactive) | -10.7% (inactive)
Cc1nc(SC2C=CS(=O)(=O)C2)n[nH]1 (stereo not drawn) | 427 | -0.8% (inactive) | 10.8% (inactive) | 98.1 | -43.2% (inactive) | 139 | -0.37 | 0.156 | 1.24 | -6.86% (inactive) | -0.482 (inactive) | -0.000222 (inactive) | 0.00468 (inactive) | inactive | -12% (inactive) | 14.6% (inactive) | 18.4% (inactive)
CCC(=O)Oc1ccc(C(CC)C(CC)c2ccc(OC(=O)CC)cc2)cc1 (stereo not drawn) | 548 | -8% (inactive) | -5.4% (inactive) | 107 | -70.7% (inactive) | 132 | -1.07 | 0.0699 | 1.82 | -4.44% (inactive) | -0.48 (inactive) | 1.7e-05 (inactive) | 0.0054 (inactive) | inactive | 0.847% (inactive) | 12.9% (inactive) | 33.2% (inactive)
CCCCC[C@H](O)/C=C/C1=C(CCCCCCC(=O)O)C(=O)CC1 | 582 | -10.1% (inactive) | -18.7% (inactive) | 109 | -15.5% (inactive) | 111 | 0.0464 | -0.541 | -1.16 | -0.493% (inactive) | -0.474 (inactive) | -5.2e-05 (inactive) | 0.00393 (inactive) | inactive | -11.8% (inactive) | 7.96% (inactive) | 34.1% (inactive)
CN(C)c1ccc(C=NCC2(O)CCOC(C)(C)C2)cc1 (stereo not drawn) | 470 | -13.2% (inactive) | -13.7% (inactive) | 108 | -145% (inactive) | 144 | -1.86 | -0.94 | 0.52 | 17.5% (inactive) | -0.423 (inactive) | -0.000132 (inactive) | 0.00493 (inactive) | inactive | 7.69% (inactive) | 13% (inactive) | 13.9% (inactive)
CCCC(=O)N(Cc1cc2ccccc2[nH]c1=O)c1ccccc1OC | 429 | -16.8% (inactive) | -1.6% (inactive) | 94.8 | -133% (inactive) | 166 | 1.04 | -0.344 | -0.503 | 17.7% (inactive) | -0.364 (inactive) | -8.5e-06 (inactive) | 0.00461 (inactive) | inactive | 27.4% (inactive) | 12% (inactive) | 14.8% (inactive)
Cc1nc2c(c(=O)n1CC1CCCO1)c1nc3ccccc3nc1n2CC(C)C (stereo not drawn) | 460 | -4.3% (inactive) | 12.6% (inactive) | 107 | -42.3% (inactive) | 96.8 | 1.43 | 1.1 | -2.3 | 9.42% (inactive) | -0.449 (inactive) | -6.4e-05 (inactive) | 0.00602 (inactive) | inactive | 0.529% (inactive) | 20.9% (inactive) | 22.8% (inactive)
Cc1csc(NC(=O)CSc2nsc(SCC(=O)Nc3nc(C)cs3)c2C#N)n1 | 655 | -10.4% (inactive) | 12.2% (inactive) | 105 | -15.8% (inactive) | 141 | -1.33 | 0.375 | -0.579 | 6.51% (inactive) | -0.37 (inactive) | -3.7e-05 (inactive) | 0.00462 (inactive) | inactive | 2.21% (inactive) | -8.75% (inactive) | -83.6% (inactive)
CCC(=O)N[C@@H]1CC(C(C)(C)NC(=O)CC)CC=C1C (stereo partly drawn) | 537 | -16.4% (inactive) | -10.9% (inactive) | 110 | -21.9% (inactive) | 137 | -0.93 | 0.526 | -0.616 | -6.06% (inactive) | -0.349 (inactive) | -1e-06 (inactive) | 0.00698 (inactive) | inactive | 6.4% (inactive) | 18.2% (inactive) | 18.8% (inactive)
CC[N+](C)(CC)CCOC(=O)C(O)(c1ccccc1)C1CCCCC1 (stereo not drawn) | 475 | -3.8% (inactive) | 7.2% (inactive) | 95.4 | -15.1% (inactive) | 111 | -1.3 | -0.403 | 0.0665 | -4.44% (inactive) | -0.515 (inactive) | -2.6e-05 (inactive) | 0.00498 (inactive) | inactive | -14% (inactive) | 2.1% (inactive) | 24.6% (inactive)
CCNC(=O)N(C(=O)NCC)n1c(C)nnc1C | 615 | -11.1% (inactive) | 16.9% (inactive) | 96.4 | 28.7% (inactive) | 130 | -1.98 | 1.53 | -0.158 | 1.12% (inactive) | -0.413 (inactive) | -6e-05 (inactive) | 0.00476 (inactive) | inactive | 11% (inactive) | 9.47% (inactive) | 14% (inactive)
Cc1cc(-c2ccc(F)cc2)nc2cc(C(N)=O)nn12 | 567 | -4% (inactive) | 8.1% (inactive) | 99.3 | 14.3% (inactive) | 117 | -0.951 | 0.396 | -0.666 | 5.57% (inactive) | -0.377 (inactive) | -0.000109 (inactive) | 0.00367 (inactive) | inactive | 13.5% (inactive) | -10.5% (inactive) | -21.7% (inactive)
CC(=O)O[C@H]1C[C@@H]2CC[C@@H]3[C@H](CC[C@@]4(C)[C@H]3C[C@H]([N+]3(C)CCCCC3)[C@@H]4OC(C)=O)[C@@]2(C)C[C@@H]1[N+]1(C)CCCCC1 | 612 | 0.4% (inactive) | -15.2% (inactive) | 115 | -24.6% (inactive) | 114 | -0.612 | 0.0914 | 0.638 | 7.39% (inactive) | -0.45 (inactive) | 2.4e-05 (inactive) | 0.00404 (inactive) | inactive | 0.263% (inactive) and 18.9% (inactive) | 21.9% (inactive) | 31.6% (inactive)
